# Platelet DG rel = platelet dense granule release activity; human platelet-rich plasma, SFLLRN dense granule ATP release, luminescence; inhibition, %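 (compounds screened at 7.5 µM in platelet-rich plasma)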; hit rate 0.22% among 300,000; AID 1663;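 active = mean replicate score, as percent of positive control, at or above 50; inconclusive = mean below 50 but at least one replicate at or above 50; inactive = mean and every replicate below 50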
# HSF1 inhib = HSF1 inhibition; NIH3T3-HGL HSE-luciferase, MG132-induced, luminescence 8 h; hits give low values; activity change, negative = inhibition, % at 7.5 µM (by protocol); hit rate 0.77% among 300,000;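 active = more than half of replicate wells show activity change below -50%, luminescence cut by over half; inconclusive = some wells, but at most half, below -50%; inactive = no replicate well below -50%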;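 also: luciferase reports HSF-1 transcriptional activity via heat shock element; 0% = median of DMSO wells and -100% = zero luminescence signal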
# MPTP block = inhibitors of mitochondrial permeability transition pore; isolated mouse mitochondria, Ca2+ swelling absorbance, 30 min; inhibition, % at 10 µM; hit rate 1.4% among 360,000;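 active = inhibition of 50% or more, scaled per plate between neutral and stimulator controls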;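 also: 0% = DMSO wells given calcium and 100% = 1 mM EGTA wells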
# dFosB act = enhances mouse delta FosB homodimer DNA binding | P13346 | purified delta FosB, TAMRA-CDK5 oligo fluorescence polarization; percent of positive-control signal above neutral wells | activation, % at 25 µM | hit rate 0.99% among 340,000 | AID 493131;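 active = mean activation above about 17%, with every replicate also reaching it, limit read from the data, passing the limit was not always enough; inconclusive = only one of the two conditions met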
# Target sequence (P13346 whole entry, looked up): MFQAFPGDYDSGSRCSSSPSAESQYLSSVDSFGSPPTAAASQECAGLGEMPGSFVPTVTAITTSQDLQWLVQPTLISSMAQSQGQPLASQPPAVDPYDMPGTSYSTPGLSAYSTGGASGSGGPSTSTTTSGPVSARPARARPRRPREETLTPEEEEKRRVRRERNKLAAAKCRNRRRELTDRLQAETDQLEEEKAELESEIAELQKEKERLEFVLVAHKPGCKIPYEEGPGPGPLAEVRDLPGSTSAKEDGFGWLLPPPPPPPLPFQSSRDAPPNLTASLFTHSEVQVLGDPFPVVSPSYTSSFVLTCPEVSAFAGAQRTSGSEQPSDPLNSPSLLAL
# HSF-1 act = increases HSF-1 driven luciferase reporter signal; AID 504408; activation, % at 9 µM; hit rate 1.7% among 300,000; NIH3T3-HGL HSF-1 luciferase reporter, MG132, 8 h; 100% = twice DMSO control signal;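 active = mean replicate activation of at least 50% with a set share of replicates each reaching 50%; inconclusive = only one of those two conditions met; inactive = mean below 50% and too few replicates reaching it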;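 also: 0% = median of the neutral control wells and 100% = twice that signal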
# HSP90 refold inh = inhibitors of HSP90 luciferase refolding in rabbit reticulocyte lysate | luciferase refolding luminescence, 3 h | inhibition, % at 5.6 µM | hit rate 0.91% among 290,000;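 active = inhibition above the screen-wide mean plus 3 SD, computed separately per campaign, cut at about 16% in these data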;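 also: 0% = DMSO wells and 100% = 60 µM geldanamycin wells; inhibitors lower the luminescence because luciferase stays unfolded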
# Rh123 counter = Rhodamine 123 counter-screen of mitochondrial pore hits; shares compounds with MPTP block; isolated mitochondria, membrane potential, Rhodamine 123 fluorescence; inhibition, % at 10 µM; hit rate 78% among 5,000; AID 624504; in the data active = inhibition above about 22%;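 also: 0% = DMSO vehicle and 100% = positive control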
# MPTP abs DR = MPTP inhibition, dose response swelling confirmation | shares compounds with MPTP block | isolated mitochondria swelling, absorbance | IC50, µM | hit rate 58% among 780 | AID 651561; in the data active = IC50 below about 20 µM
# MPTP counter DR = active in counter-screen for permeability transition pore inhibitors | hit rate 49% among 780 | isolated mitochondria counterscreen, fluorescence read-out | IC50, µM | AID 651564 | shares compounds with MPTP block; in the data active = IC50 below about 80 µM
# An asterisk follows results filed as active; i = inactive; ? = inconclusive; . = not tested or not shown; ! = not confirmed by another sample. Rows were chosen to be rich in hits. Some 4.9% of all compounds tested hit in one or more screens of this group.
SMILES,Platelet DG rel,HSF1 inhib,MPTP block,dFosB act,HSF-1 act,HSP90 refold inh,Rh123 counter,others
O=C1c2ccccc2C(c2nnnn2-c2ccc3c(c2)OCCO3)N1Cc1cccs1 (stereo unspecified),.,.,1,.,.,.,.,
O=c1[nH]c(C2CCN(S(=O)(=O)Cc3ccccc3)CC2)nc2c1nnn2Cc1cccc(Cl)c1,1,32,0,-8,30,5,.,
O=C(COc1cc2oc(=O)c3c(c2cc1Cl)CCCC3)N1C[C@H]2C[C@@H](C1)c1cccc(=O)n1C2,-2,7,0,-3,19,-1,.,
Cc1cc(NC(=O)c2cc3cccc([N+](=O)[O-])c3[nH]2)ccc1F,4,22,83*,4,?,-1,69*,
C[C@@H]1CN([C@H](C)CO)S(=O)(=O)c2ccc(C#CCN(C)C)cc2O[C@@H]1CN(C)Cc1ccccc1F,.,.,-2,.,.,.,.,
CS(=O)(=O)c1ccc2nc(NC(=O)c3ccc(Cl)cc3)sc2c1,-11,11,2,0,-5,3,.,
COc1ccc(OC)c(S(=O)(=O)Nc2cccc3ccc(O)cc23)c1,3,16,7,-8,23,.,.,
Cc1ccc(Cl)cc1N1CCN(C(=O)CSc2nnc3n2C(C)(C)Cc2ccccc2-3)CC1,-5,2,94*,-3,10,3,90*,
Cc1ccc(NC(=O)CN2CC(C)SC2=NC2CCCCC2)cc1 (stereo unspecified),.,.,52*!,-8,.,-1,-12,MPTP abs DR=13*;MPTP counter DR=>80
Cc1occc1-c1nnc(SCC(=O)NCc2ccco2)n1CC(C)C,.,0,63*,-13,10,1,6,MPTP abs DR=i;MPTP counter DR=>80
O=C(NCc1ccccc1)c1cc(C2CCCCN2C(=O)OCCF)on1 (stereo unspecified),.,.,2,.,.,.,.,
CCOC(=O)c1ccc(N2CCN(c3ccccc3F)CC2)c(NC(=O)Nc2cccc(OC)c2)c1,-7,-2,78*,-12,5,5,84*,
Cn1cc(/C=N\O)nc2c(=O)n(-c3ccccc3)c(=O)nc1-2,-6,-7,-1,3,-10,2,.,
CC1CCCCN1S(=O)(=O)c1ccc(C(=O)Nc2ccccc2-c2nc3ccccc3[nH]2)cc1 (stereo unspecified),-3,-2,74*,-1,-5,3,75*,
COC(=O)c1ccc2nc(-c3ccc(C)cc3)c(Cc3cccc(Cl)c3)n2c1,.,.,2,.,.,.,.,
O=CN1CCN(C(=O)Cc2ccc(Cl)cc2)CC1,.,.,0,.,.,.,.,
COc1ccc([C@@H]2CC=C(C(=O)O)[C@H](c3ccc(C)cc3)N2S(=O)(=O)c2ccccc2C)cc1,.,.,0,-4,.,.,.,
O=C(CCCCCCN1C(=O)c2ccccc2C1=O)Nc1nccs1,-2,7,66*,0,9,0,-1,MPTP abs DR=>100;MPTP counter DR=>80
CCOC(=O)[C@]12CCC=C1N(Cc1ccco1)C(=O)[C@H](CC(=O)N1CCC(c3ccccc3)CC1)C2,.,.,-2,.,.,.,.,
COC(=O)c1c(C)[nH]c(C(=O)COC(=O)CCNS(=O)(=O)c2cccc(C(F)(F)F)c2)c1C,.,.,0,-22,.,.,.,
O=C(Nc1ccc(Cl)cc1)Nc1ccc(N2CCCC2)c(S(=O)(=O)Nc2ccccc2Cl)c1,0,-1,98*,-2,8,2,48*,
Oc1ccccc1C1CC(c2cccs2)=NC(c2cccc(Br)c2)N1 (stereo unspecified),1,35,84*,-4,49,1,97*,
CC(C)(C)CC(C)(C)NC(=O)Nc1cccc([N+](=O)[O-])c1,0,-8,90*,0,-2,7,84*,
O=C(c1cc(-c2ccc(F)cc2)on1)N1CCOCC1,2,30,1,0,44,10,.,
Cn1c(/C=C/c2ccc(Br)cc2)c([N+](=O)[O-])c(=O)n(C)c1=O,-1,30,-1,-13,29,6,.,
SMILES,Platelet DG rel,HSF1 inhib,MPTP block,dFosB act,HSF-1 act,HSP90 refold inh,Rh123 counter,others
C[C@@H]1CN([C@@H](C)CO)C(=O)CCCn2nncc2CO[C@@H]1CN(C)C(=O)c1ccc(N2CCN(C)CC2)cc1,.,.,-3,.,.,.,.,
Cc1cc(N2CCCCC2)nc(NCc2ccccc2)n1,9,-26,55*,-17,-26,2,88*,
COc1ccc(C(=O)/C(=C/O)N=Nc2ccc(F)cc2)cc1,1,9,1,-7,20,3,.,
CCN(CC)CCCN=Cc1c(O)n(Cc2ccccc2)c(=O)c2ccccc12,4,-12,79*,4,13,-4,-18,MPTP abs DR=12*;MPTP counter DR=>80
Cc1cccc(C)c1Nc1nc2ccccc2o1,-5,2,-2,3,3,-2,.,
C=CCc1cccc(CNc2cnc3ccccc3c2)c1O,-5,14,89*,-7,15,-2,84*,
FC(F)(F)c1cnc(NNC(=S)Nc2ccc(Cl)cc2)c(Cl)c1,-3,0,100*,-5,11,-1,92*,
C[n+]1ccc(C(=O)NCCC[N+](C)(C)C)cc1/C=N/O,11,0,-1,-1,-11,1,.,
CC(C)C[C@H](N)c1cn([C@@H](Cc2cc3ccccc3[nH]2)C(=O)N2CCNCC2)nn1,0,1,92*,-2,-14,-2,-12,MPTP abs DR=4.9*;MPTP counter DR=>80
CCCCc1c(O)nc(SCC(=O)N2CCCCC2)[nH]c1=O,-7,-4,0,1,1,5,.,
CCCOC(=O)c1cccc(Nc2nc(-c3cccnc3)nc3ccccc23)c1,-5,-32,66*,-30,-26,6,73*,
Cn1c(NCc2c(O)ccc3ccccc23)nc2ccccc21,-1,2,51*,3,8,-3,45*,
Cn1cc(CNCc2ccc(OC(F)(F)F)cc2)c(-c2ccc3c(c2)OCCO3)n1,0,7,102*,-5,5,2,96*,
COc1ccccc1NC(=O)C(=O)c1cn(CC(=O)N2CCCC2)c2ccccc12,7,-2,-2,1,5,-6,.,
c1csc(CCNc2ncnc3sc4c(c23)CCC4)c1,0,-9,102*,-8,-15,.,102*,
CCOc1cccc(-c2c(C(=O)N/N=C/c3ccco3)nnn2-c2nonc2N)c1,17,-2,1,-16,18,-2,.,
COc1ccc(NCc2nc3ccccc3n2CCOc2ccc(C)cc2)cc1,-4,14,70*,1,9,2,37*,
O=S(=O)(Nc1ncccn1)c1ccc(NC(=S)Nc2ccc(Cl)cc2)cc1,-9,20,98*,-4,56*,2,96*,

# Bioassay records as filed in PubChem.
